According to ChEMBL document CHEMBL1961873, “Compounds: GSK PKIS; Assays: Nanosyn kinase panel” (2012):

Tests used:
[1] = molecular target: Tyrosine-protein kinase Fer (Homo sapiens) (UniProt P16591); details: at 1 µM
[2] = molecular target: Tyrosine-protein kinase Fes/Fps (Homo sapiens) (UniProt P07332); details: at 0.1 µM
[3] = molecular target: Tyrosine-protein kinase Fes/Fps (Homo sapiens) (UniProt P07332); details: at 1 µM
[4] = molecular target: Fibroblast growth factor receptor 1 (Homo sapiens) (UniProt P11362); details: at 0.1 µM
[5] = molecular target: Fibroblast growth factor receptor 1 (Homo sapiens) (UniProt P11362); details: at 1 µM
[6] = molecular target: Fibroblast growth factor receptor 2 (Homo sapiens) (UniProt P21802); details: at 0.1 µM
Chain of Fibroblast growth factor receptor 2 (Homo sapiens) (P21802 22-821 limits assumed): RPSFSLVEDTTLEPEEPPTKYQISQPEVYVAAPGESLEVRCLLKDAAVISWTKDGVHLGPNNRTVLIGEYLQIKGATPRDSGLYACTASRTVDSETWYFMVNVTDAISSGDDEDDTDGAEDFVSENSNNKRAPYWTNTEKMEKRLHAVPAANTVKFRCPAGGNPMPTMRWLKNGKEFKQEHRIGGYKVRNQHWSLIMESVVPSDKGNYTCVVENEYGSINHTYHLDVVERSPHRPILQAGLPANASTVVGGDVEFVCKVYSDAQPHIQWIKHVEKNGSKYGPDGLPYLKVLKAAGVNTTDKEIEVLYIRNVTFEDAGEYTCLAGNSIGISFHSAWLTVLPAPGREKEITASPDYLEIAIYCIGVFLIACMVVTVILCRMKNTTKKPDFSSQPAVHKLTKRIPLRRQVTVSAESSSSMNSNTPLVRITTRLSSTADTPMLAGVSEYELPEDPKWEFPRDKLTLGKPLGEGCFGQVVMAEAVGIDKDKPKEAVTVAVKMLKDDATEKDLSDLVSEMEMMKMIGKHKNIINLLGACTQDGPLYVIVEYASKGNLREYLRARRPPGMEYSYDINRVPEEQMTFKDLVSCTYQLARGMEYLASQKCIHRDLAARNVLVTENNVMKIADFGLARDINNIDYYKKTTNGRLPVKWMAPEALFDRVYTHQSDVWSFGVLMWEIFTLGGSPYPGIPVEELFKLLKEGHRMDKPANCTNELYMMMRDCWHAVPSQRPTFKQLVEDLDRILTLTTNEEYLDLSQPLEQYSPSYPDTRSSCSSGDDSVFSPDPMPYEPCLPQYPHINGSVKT

[7] = molecular target: Fibroblast growth factor receptor 2 (Homo sapiens) (UniProt P21802); details: at 1 µM
[8] = molecular target: Fibroblast growth factor receptor 3 (Homo sapiens) (UniProt P22607); details: at 0.1 µM
Chain of Fibroblast growth factor receptor 3 (Homo sapiens) (P22607 23-806 limits assumed): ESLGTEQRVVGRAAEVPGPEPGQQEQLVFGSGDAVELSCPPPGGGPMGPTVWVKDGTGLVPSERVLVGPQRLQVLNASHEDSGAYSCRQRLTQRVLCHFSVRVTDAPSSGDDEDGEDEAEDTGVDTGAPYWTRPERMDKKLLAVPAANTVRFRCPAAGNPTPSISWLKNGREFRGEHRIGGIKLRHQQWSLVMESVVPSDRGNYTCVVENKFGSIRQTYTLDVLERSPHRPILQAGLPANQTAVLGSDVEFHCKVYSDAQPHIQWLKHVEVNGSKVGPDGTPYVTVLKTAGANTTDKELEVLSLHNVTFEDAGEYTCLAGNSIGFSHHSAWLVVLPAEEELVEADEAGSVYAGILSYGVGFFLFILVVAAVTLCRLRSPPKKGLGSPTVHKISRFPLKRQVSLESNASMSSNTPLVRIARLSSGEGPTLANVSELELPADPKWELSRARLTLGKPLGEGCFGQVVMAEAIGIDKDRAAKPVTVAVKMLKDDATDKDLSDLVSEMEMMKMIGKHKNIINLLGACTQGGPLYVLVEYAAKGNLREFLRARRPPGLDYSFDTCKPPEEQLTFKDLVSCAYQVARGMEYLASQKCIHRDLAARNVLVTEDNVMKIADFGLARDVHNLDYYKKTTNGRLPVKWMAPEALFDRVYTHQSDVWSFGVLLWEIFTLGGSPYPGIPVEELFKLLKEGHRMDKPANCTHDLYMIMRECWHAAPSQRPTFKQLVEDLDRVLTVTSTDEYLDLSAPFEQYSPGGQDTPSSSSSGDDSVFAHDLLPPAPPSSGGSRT

[9] = molecular target: Fibroblast growth factor receptor 3 (Homo sapiens) (UniProt P22607); details: at 1 µM
[10] = molecular target: Fibroblast growth factor receptor 4 (Homo sapiens) (UniProt P22455); details: at 0.1 µM
Chain of Fibroblast growth factor receptor 4 (Homo sapiens) (P22455 22-802 limits assumed): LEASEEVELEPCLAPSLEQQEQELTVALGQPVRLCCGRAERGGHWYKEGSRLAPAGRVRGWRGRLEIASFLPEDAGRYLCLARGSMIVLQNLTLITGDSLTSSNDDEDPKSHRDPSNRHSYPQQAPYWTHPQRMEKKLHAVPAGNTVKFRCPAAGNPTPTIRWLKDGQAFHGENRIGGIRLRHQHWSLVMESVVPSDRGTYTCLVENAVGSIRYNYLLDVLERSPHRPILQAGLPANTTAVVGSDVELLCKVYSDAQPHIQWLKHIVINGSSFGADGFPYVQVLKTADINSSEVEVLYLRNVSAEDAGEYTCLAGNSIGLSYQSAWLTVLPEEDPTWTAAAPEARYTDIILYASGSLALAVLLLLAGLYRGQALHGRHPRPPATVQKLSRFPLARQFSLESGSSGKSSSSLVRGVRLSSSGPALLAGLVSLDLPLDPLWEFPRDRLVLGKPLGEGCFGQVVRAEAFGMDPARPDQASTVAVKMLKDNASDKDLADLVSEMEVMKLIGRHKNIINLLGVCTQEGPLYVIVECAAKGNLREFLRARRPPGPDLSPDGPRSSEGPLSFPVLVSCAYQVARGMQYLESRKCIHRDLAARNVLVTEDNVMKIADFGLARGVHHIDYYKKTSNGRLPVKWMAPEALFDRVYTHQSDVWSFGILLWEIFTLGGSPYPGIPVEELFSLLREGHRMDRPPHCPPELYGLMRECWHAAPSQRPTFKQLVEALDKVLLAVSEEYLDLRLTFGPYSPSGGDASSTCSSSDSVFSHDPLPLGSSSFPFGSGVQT

[11] = molecular target: Fibroblast growth factor receptor 4 (Homo sapiens) (UniProt P22455); details: at 1 µM
[12] = molecular target: Tyrosine-protein kinase Fgr (Homo sapiens) (UniProt P09769); details: at 0.1 µM
Chain of Tyrosine-protein kinase Fgr (Homo sapiens) (P09769 2-529 limits assumed): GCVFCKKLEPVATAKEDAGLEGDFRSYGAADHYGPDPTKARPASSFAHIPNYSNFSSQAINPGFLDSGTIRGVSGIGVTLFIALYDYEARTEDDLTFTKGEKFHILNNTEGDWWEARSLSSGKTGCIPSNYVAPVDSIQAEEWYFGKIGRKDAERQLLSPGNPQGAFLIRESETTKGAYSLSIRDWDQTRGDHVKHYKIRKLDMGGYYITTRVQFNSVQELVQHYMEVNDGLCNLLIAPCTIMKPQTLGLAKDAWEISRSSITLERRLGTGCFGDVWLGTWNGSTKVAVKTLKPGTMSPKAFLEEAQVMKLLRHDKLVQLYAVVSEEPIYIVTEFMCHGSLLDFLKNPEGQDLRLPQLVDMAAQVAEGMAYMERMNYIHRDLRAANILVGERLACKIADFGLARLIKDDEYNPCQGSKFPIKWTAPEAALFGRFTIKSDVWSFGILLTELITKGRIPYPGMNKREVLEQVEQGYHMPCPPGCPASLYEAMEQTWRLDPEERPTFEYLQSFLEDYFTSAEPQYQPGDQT

[13] = molecular target: Tyrosine-protein kinase Fgr (Homo sapiens) (UniProt P09769); details: at 1 µM
[14] = molecular target: Vascular endothelial growth factor receptor 1 (Homo sapiens) (UniProt P17948); details: at 0.1 µM
[15] = molecular target: Vascular endothelial growth factor receptor 1 (Homo sapiens) (UniProt P17948); details: at 1 µM
[16] = molecular target: Receptor-type tyrosine-protein kinase FLT3 (Homo sapiens) (UniProt P36888); details: at 0.1 µM
[17] = molecular target: Receptor-type tyrosine-protein kinase FLT3 (Homo sapiens) (UniProt P36888); details: at 1 µM
[18] = tested on: T1, Receptor-type tyrosine-protein kinase FLT3 (Homo sapiens), P36888 [D835Y]; details: at 0.1 µM
T1 sequence (whole entry): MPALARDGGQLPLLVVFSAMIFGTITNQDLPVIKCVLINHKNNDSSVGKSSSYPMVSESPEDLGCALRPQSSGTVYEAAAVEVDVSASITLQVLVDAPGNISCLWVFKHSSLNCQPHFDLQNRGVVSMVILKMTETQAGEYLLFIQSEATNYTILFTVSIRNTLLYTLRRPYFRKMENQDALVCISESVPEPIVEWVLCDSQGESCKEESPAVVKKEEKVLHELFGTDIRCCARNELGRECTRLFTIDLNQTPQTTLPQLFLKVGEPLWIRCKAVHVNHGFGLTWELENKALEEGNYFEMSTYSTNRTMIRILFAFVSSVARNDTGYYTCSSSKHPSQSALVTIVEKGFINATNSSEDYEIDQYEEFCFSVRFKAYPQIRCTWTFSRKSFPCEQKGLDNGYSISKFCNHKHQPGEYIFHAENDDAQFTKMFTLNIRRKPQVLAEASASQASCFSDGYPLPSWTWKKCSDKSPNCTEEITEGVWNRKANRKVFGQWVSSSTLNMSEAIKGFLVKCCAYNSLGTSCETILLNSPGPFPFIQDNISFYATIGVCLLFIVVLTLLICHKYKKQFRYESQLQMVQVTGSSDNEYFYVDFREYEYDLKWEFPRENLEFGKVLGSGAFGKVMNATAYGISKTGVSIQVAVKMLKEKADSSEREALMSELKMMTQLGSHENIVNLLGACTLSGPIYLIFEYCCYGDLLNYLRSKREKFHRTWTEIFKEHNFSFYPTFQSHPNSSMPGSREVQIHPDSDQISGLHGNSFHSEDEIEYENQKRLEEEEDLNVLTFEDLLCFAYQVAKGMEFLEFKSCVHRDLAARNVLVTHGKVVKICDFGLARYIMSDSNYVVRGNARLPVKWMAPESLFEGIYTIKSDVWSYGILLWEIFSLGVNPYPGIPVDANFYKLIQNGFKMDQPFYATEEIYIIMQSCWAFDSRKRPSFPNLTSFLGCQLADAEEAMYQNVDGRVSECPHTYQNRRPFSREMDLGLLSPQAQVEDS

[19] = molecular target: Non-receptor tyrosine-protein kinase TYK2 (Homo sapiens) (UniProt P29597); details: at 1 µM;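 further: values are mean percent inhibition of TYK2 kinase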
Chain of Non-receptor tyrosine-protein kinase TYK2 (Homo sapiens) (P29597 whole entry): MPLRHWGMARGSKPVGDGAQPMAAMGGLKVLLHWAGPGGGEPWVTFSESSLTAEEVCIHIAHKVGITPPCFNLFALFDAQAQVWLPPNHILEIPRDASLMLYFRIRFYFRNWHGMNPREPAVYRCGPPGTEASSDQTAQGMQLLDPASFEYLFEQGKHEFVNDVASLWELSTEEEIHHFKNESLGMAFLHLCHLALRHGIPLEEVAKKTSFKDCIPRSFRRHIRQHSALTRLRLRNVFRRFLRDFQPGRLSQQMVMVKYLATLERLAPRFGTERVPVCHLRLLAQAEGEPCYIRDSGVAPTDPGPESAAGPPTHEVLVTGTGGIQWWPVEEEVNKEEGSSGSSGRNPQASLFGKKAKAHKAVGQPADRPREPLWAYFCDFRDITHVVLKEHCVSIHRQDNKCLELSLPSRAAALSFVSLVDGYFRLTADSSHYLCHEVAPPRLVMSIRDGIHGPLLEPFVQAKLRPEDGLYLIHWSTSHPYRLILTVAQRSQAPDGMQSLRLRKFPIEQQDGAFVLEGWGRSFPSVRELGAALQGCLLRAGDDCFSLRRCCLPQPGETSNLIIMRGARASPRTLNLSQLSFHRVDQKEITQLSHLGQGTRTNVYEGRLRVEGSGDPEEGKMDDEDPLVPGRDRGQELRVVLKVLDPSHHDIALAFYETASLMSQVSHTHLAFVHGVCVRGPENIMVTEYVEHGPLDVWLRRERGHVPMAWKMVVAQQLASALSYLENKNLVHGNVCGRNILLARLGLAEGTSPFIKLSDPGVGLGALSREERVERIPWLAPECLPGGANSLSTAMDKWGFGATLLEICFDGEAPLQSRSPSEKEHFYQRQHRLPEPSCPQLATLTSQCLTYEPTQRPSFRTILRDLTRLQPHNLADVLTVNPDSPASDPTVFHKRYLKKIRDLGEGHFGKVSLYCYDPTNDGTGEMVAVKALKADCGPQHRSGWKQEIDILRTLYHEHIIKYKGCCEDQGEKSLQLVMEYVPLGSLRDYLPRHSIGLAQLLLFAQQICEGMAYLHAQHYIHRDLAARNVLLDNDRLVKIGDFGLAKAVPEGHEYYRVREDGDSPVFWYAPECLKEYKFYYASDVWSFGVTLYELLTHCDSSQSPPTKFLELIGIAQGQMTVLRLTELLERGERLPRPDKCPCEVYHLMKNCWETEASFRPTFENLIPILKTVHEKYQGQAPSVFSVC

[20] = molecular target: T2, Tyrosine-protein kinase receptor TYRO3 (Homo sapiens) (UniProt Q06418); details: at 0.1 µM;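 further: reported percentages are averaged inhibition values of TYRO3 kinase activity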
T2 sequence (whole entry): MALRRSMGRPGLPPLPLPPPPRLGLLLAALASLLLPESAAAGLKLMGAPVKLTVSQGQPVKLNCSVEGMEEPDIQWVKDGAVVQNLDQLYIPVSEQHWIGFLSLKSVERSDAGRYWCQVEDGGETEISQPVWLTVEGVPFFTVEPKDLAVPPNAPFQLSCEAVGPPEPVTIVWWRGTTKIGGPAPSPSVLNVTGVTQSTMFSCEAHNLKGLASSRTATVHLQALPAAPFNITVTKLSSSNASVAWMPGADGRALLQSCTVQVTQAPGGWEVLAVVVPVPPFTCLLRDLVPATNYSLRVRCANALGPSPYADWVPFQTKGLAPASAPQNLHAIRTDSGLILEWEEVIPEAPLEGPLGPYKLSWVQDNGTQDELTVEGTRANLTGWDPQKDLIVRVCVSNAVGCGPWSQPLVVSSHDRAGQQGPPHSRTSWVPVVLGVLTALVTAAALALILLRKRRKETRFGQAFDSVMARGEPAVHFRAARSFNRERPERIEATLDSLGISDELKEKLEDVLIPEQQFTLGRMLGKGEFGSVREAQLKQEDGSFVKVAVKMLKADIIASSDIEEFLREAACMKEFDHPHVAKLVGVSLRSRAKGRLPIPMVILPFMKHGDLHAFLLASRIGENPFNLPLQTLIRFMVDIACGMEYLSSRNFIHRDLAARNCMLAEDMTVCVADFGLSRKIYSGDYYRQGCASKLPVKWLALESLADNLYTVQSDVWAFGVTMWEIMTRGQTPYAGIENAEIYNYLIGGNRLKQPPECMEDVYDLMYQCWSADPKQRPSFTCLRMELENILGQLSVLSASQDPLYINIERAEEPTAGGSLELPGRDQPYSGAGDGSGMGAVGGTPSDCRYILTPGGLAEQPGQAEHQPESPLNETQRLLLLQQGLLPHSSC

Chain of Tyrosine-protein kinase Fer (Homo sapiens) (P16591 whole entry, looked up): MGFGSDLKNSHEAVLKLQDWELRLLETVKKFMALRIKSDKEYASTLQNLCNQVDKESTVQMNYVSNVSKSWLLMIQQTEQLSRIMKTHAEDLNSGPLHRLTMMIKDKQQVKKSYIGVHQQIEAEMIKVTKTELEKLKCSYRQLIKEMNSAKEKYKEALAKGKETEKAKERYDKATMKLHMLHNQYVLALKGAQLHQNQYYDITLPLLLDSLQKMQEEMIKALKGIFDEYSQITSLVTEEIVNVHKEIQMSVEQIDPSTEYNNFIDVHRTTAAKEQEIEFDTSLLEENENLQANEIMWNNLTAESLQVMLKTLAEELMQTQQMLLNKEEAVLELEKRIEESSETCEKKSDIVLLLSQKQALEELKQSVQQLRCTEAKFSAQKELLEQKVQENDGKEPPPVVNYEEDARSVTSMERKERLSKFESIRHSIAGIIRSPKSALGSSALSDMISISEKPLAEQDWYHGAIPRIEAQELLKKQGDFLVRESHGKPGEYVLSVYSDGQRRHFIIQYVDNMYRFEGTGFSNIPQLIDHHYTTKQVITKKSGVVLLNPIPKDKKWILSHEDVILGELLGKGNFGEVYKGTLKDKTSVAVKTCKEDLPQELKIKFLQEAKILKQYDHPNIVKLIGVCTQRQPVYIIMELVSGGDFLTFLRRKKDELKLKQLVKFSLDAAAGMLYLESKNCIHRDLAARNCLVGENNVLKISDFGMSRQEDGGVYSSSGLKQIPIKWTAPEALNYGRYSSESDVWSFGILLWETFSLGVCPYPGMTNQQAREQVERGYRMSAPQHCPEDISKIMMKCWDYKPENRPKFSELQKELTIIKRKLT

Structure (SMILES)	inhibition [1] [%]	inhibition [2] [%]	inhibition [3] [%]	inhibition [4] [%]	inhibition [5] [%]	inhibition [6] [%]	inhibition [7] [%]	inhibition [8] [%]	inhibition [9] [%]	inhibition [10] [%]	inhibition [11] [%]	inhibition [12] [%]	inhibition [13] [%]	inhibition [14] [%]	inhibition [15] [%]	inhibition [16] [%]	inhibition [17] [%]	inhibition [18] [%]	inhibition [19] [%]	inhibition [20] [%]
COc1cccc(-n2ncc3c(N/N=C/c4ccncc4)ncnc32)c1	11.7	3.38	5.85	4.8	8.02	4.98	14.5	7.39	11.9	1.99	7.56	29	70	1.64	27.6	7.06	28.3	11.5	0.71	8.97
COc1cccc(COc2cc(-n3cnc4ccccc43)sc2C(N)=O)c1	3.72	0.11	0.56	-3.37	-0.23	-0.92	3.02	-1.31	0.24	-1.48	1.25	1.93	1.54	-2.33	-0.83	-1.3	-4.17	-9.33	-0.53	-0.84
CCn1c(-c2nonc2N)nc2c(C#CC(C)(C)O)ncc(OCC3CCNCC3)c21	6.84	2.17	4.04	-2.34	-0.27	-1.71	3.89	1.17	-1.22	-6.83	-3.68	5.04	4.9	2.92	23.5	-0.18	4.4	3.83	1.52	2.77
NS(=O)(=O)c1ccc(N/C=C2\C(=O)Nc3ccc4ncsc4c32)cc1	13.1	3.55	7.01	5.4	32.8	18.8	53.3	17.1	56.7	1.61	5.81	2.87	21.6	7.41	50.6	32.8	79.5	40.4	41	3.07
CCn1c(-c2nonc2N)nc2c(C#CC(C)(C)O)ncc(OC[C@@H]3CCCN3)c21	0.7	2.01	4.12	-0.74	0.08	-1.27	0.8	-3.24	0.67	2.54	2.23	1.47	2.16	1.39	17.4	-1	-0.61	-6.46	-1.89	-1.01
COc1cc2c(cc1Nc1nc(Nc3ccsc3C(N)=O)c3cc[nH]c3n1)N(C(=O)CN(C)C)CCC2	81.6	77.9	86.8	-0.88	-1.8	1.41	0.97	0.66	2.61	-1.12	1.79	7.89	10.7	-1.61	1.49	-1.64	1.45	-8.75	-1.13	
CCn1c(-c2nonc2N)nc2c(C#CCN)ncc(OCCCN)c21	6.76	-1.95	-1.62	-2.75	2.12	-1.49	0.4	-4.55	-3.83	-2.34	0.77	5.41	1.7	0.25	0.93	1.97	0.52	2.12	5.33	-0.44
